Measured values from PubChem BioAssay (NCATS).
Records with an inconclusive call do not appear. Active and inactive are the calls of the source. Calls follow the shape of the dose curve; as a rule, active = well fitted cell-killing curve with a large enough effect; inconclusive = small, poorly fitted or top-dose-only effect, or effect the other way; inactive = flat fitted curve, though single readings scatter.

test system: CAOV3; assay: Primary qHTS to identify gynecologic anti-cancer compounds using libraries of approved drugs and bioactive compounds (AID 1345084); details: Gynecologic cancer cell panel viability, ATPlite luminescence, 48 h; series mostly up to 57.5 µM; also: nearly all actives have a fitted effect of over 55% in size
Description: National Center for Advancing Translational Sciences [NCATS] Assay Overview: Chemotherapeutic drug responses vary from cancer to cancer and from patient to patient. These variations could be caused by a number of factors including patient genomic background, tumor mutations, tumor heterogeneity, and aspects of drug treatment. Chemotherapeutic drug resistance is also a common issue and can lead to ineffective treatment and patient death. Here we have profiled the cell killing effects of thousands of compounds to characterize the responses in three gynecological cancers, identify cancer-selective compounds, and understand the diversity of responses to these compounds from pan-cancer suppressors to single cell line selective compounds. In this assay, we screened a 7,914 compound drug library that included approved drug and bioactive compounds in six ovarian, three cervical, and […] placental cancer cell lines using the ATPlite assay for cell viability. […] The cervical cancer cell lines included HeLa, Ca Ski, and C-33 A. The placental cancer cell lines included JEG-3. HEK 293T cells were used as the control cell line to determine the selectivity index. ATPlite is a luminescence based assay reliant on the conversion of a luciferase substrate to light in the presence of ATP. As a cytotoxic compound will suppress growth and decrease the number of cells, the concentration of ATP will decrease, and less light signal will be detected in the well.
Assay Protocol Summary: 1,000 cells in 4 uL of media were dispensed into white, solid bottom 1536-well plates using a Multidrop Combi (Thermo Scientific). The Assay plates were incubated for 16 hours at 37 C with 5% CO2 in assay plates, followed by the addition of 23 nL of DMSO or drug dissolved in DMSO. Each compound was assayed in five concentrations (0.092, 0.46, 2.3, 11.5, and 57.5 uM), using the automated Wako 1536 Pin Tool workstation and incubated at 37 C with 5% CO2 48 hours. 4 uL of ATPlite, the ATP monitoring reagent, was then added to the each well of the assay plates using the Multidrop Combi reagent dispenser followed by incubation for 15 minutes at room temperature. The resulting luminescence was measured using the ViewLux plate reader.

| SMILES | outcome |
| --- | --- |
| CCC(C)C(C)(COC(N)=O)COC(N)=O (stereo not given) | inactive |
| COP(=S)(OC)Oc1cc(Cl)c(Cl)cc1Cl | inactive |
| Clc1ccc(C(c2ccc(Cl)cc2)C(Cl)(Cl)Cl)cc1 | inactive |
| O=C(N/N=C/c1ccc([N+](=O)[O-])o1)c1cc([N+](=O)[O-])cc([N+](=O)[O-])c1O | inactive |
| C[C@@H]1CC2=CC(=O)CC[C@@H]2[C@H]2CC[C@@]3(C)[C@@H](CC[C@]3(C)O)[C@@H]21 | inactive |
| Clc1ccccc1N1CCNCC1 | inactive |
| COc1cccc([C@@]2(O)CCCC[C@@H]2CN(C)C)c1 | inactive |
| c1ccc2c(c1)sc1ccccc12 | inactive |
| O=[N+]([O-])O[C@H]1CO[C@H]2[C@@H]1OC[C@H]2O[N+](=O)[O-] | inactive |
| CC(C(=O)c1ccccc1)N(C)C (stereo not given) | inactive |
| O=P1(N(CCCl)CCCl)NCCCO1 (stereo not given) | inactive |
| O=c1c(C2CC(c3ccc(-c4ccc(Br)cc4)cc3)Cc3ccccc32)c(O)sc2ccccc12 (stereo not given) | inactive |
| COc1ccc2c3c1O[C@H]1[C@H](O)CC[C@H]4[C@@H](C2)N(C)CC[C@@]341 | inactive |
| CC(Cc1ccccc1)N(C)Cc1ccco1 (stereo not given) | inactive |
| O=C(O)CCCc1ccc(N(CCCl)CCCl)cc1 | inactive |
| CCCOC(=O)c1cncn1C(C)c1ccccc1 (stereo not given) | inactive |
| C#CC(O)(C=CCl)CC (stereo not given) | inactive |
| NC(=O)CS(=O)C(c1ccccc1)c1ccccc1 (stereo not given) | inactive |
| CCN(CC)CCc1c[nH]c2ccccc12 | inactive |
| COP(=S)(OC)Oc1ccc(SC)c(C)c1 | inactive |

| SMILES | outcome |
| --- | --- |
| CCN[C@H](C)Cc1cccc(C(F)(F)F)c1 | inactive |
| CC[N+]1(CC)CCC(OC(=O)C(O)(c2ccccc2)c2ccccc2)C1 (stereo not given) | inactive |
| C#C[C@]1(O)CC[C@H]2[C@@H]3CCC4=CC(=O)CC[C@]4(C)[C@H]3CC[C@@]21C | inactive |
| NC1=NC(=O)C(c2ccccc2)O1 (stereo not given) | inactive |
| C[C@H](N)C(=O)c1ccccc1 | inactive |
| CN1CCC(O)(c2ccc(F)cc2)C(C(=O)c2ccc(F)cc2)C1 (stereo not given) | inactive |
| C[C@H]1[C@@H]2Cc3ccc(O)cc3[C@@]1(C)CCN2C | inactive |
| O=C1OC(c2ccc(O)c(S(=O)(=O)O)c2)(c2ccc(O)c(S(=O)(=O)O)c2)c2c(Br)c(Br)c(Br)c(Br)c21 | inactive |
| NCCc1ccc(O)cc1 | inactive |
| NC(=O)c1cc([N+](=O)[O-])cc([N+](=O)[O-])c1 | inactive |
| COc1cc(OC)c(OC)cc1C=O | inactive |
| O=C1c2ccccc2C(=O)C1C(=O)C(c1ccccc1)c1ccccc1 | inactive |
| C=C(C)[C@H]1CN[C@H](C(=O)O)[C@H]1CC(=O)O | inactive |
| C=CCN1C[C@H](C)N([C@H](c2ccc(C(=O)N(CC)CC)cc2)c2cccc(OC)c2)C[C@H]1C | inactive |
| O=C1c2ccccc2C(=O)c2ccccc21 | inactive |
| COC1CC(=C(c2cccs2)c2cccs2)C[N+](C)(C)C1 (stereo not given) | inactive |
| Clc1cccc(SC2CCNCC2)n1 | inactive |
| CC(C)c1cccc(C(C)C)c1O | inactive |
| ClCCN1CCCC1 | inactive |
| C[C@]12CC[C@@H]3c4ccc(OC(=O)N(CCCl)CCCl)cc4CC[C@H]3[C@@H]1CC[C@@H]2OP(=O)(O)O | inactive |
